# According to PubChem BioAssay:
# Calls of active or inactive are those of the source.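 The calls were made as follows, unless noted: active = compound raises insulin release from rat beta cells at 5 mM glucose, no numeric limit stated; inactive = the rest.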
# Key:
# [1] = stimulators of nuclear beta-catenin in C2C12, primary screen, imaging, WNT3A-conditioned medium, mouse C2C12, NPC library (AID 1117326; in the data active = nuclear beta-catenin stimulation mostly above about 4.2%, no sharp cut-off; inactive = mostly below about 10%; also: reference of the scale not given here); conditions: stronger effect = higher value
# [2] = stimulators of insulin release from INS-1E, primary screen, cell-based, 5 mM glucose, NPC library (AID 1117329); conditions: rat INS-1E insulin secretion, at 10 µM, stronger effect = higher value; also: reference of the scale not given here
# [3] = growth inhibition of GSK3B-pretreated HCT116 cells – cell-based, CellTiter-Glo, 0.2 to 20 µM (AID 1117336;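 active = compounds lowering colon cancer cell viability after pretreatment blocking the GSK3B kinase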); conditions: HCT116 viability after GSK3B inhibitor, at 20 µM, stronger effect = higher value
# [4] = inhibition of endothelial tube formation, primary screen, imaging, VEGF stimulated, CD31 staining, tube area, NPC library (AID 1117340;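 active = compound that reduces growth-factor-driven endothelial tube area in a mixed cell culture, no cutoff stated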); conditions: VEGF-stimulated ADSC/ECFC co-culture, at 10 µM, stronger effect = higher value
# [5] = glucagon-like peptide 1 release enhancers, primary assay, NCI-H716 cell line, NPC library (AID 1117341;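 active = compound raises GLP1 secretion from the human gut endocrine cells, with no numeric limit stated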; also: reference of the scale not given here); conditions: NCI-H716 cells, at 10 µM, stronger effect = higher value
# [6] = HCT116 colon cancer cell growth inhibition, primary screen, CellTiter-Glo luminescence, NPC library (AID 1117342;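 active = compounds that lower survival of HCT116 colon cancer cells in the luminescence readout, no numeric limit stated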); conditions: at 20 µM (top of the series)
# [7] = CellTiter-Glo luminescent readout of SW480 viability loss, NPC library primary (AID 1117343;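 active = compounds that lower viability of the colon cancer cells in the luminescence readout, with no numeric limit stated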); conditions: CellTiter-Glo luminescence; at 20 µM (top of the series)
# [8] = decreased DLD-1 cellular survival, CellTiter-Glo luminescent readout, NPC compound collection, primary HTS (AID 1117346;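 active = compounds that lower survival of DLD-1 colon cancer cells in the luminescence readout, no cutoff given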); conditions: DLD-1 viability, CellTiter-Glo luminescence; at 20 µM (top of the series)
Structure (SMILES),nuclear beta-catenin stimulation ([1]; at 10 µM),"nuclear beta-catenin stimulation ([1]; stimulation, at 2 µM) [%]",insulin secretion stimulation [2],viability decrease [3],tube area decrease [4],GLP1 secretion stimulation [5],inhibition of viability [6],viability decrease (inhibition) [7],viability decrease (inhibition) [8]
COc1cc(C(=O)N2CCCCCCC2)cc(OC)c1OC,0.9% (inactive),-1.2,5% (inactive),-2.3% (inactive),-2.6% (inactive),2.6% (inactive),17.8% (inactive),-7.8% (inactive),7.8% (inactive)
N#C/C(=C1/SC[C@@H](c2ccc(Cl)cc2Cl)S1)n1ccnc1,0.7% (inactive),2.8,2.35% (inactive),88% (active),23.8% (inactive),-1.8% (inactive),101% (active),116% (active),84.3% (active)
Cc1cc2nc3c(=O)[nH]c(=O)nc-3n(C[C@H](O)[C@H](O)[C@H](O)COP(=O)(O)OP(=O)(O)OC[C@H]3O[C@@H](n4cnc5c(N)ncnc54)[C@H](O)[C@H]3O)c2cc1C,-2.2% (inactive),0.2,5.5% (inactive),-3.6% (inactive),-2.4% (inactive),-3.7% (inactive),-18.9% (inactive),16.1% (inactive),-48.9% (inactive)
Nc1ccc(C(=O)Nc2ccccc2N)cc1,10.2% (inactive),1.9,-0.6% (inactive),39.9% (active),8.5% (inactive),1.1% (inactive),72.5% (active),64.9% (active),29.3% (inactive)
OCc1ccc(Cl)cc1Cl,2.2% (inactive),0.6,-2% (inactive),1.6% (inactive),13.7% (inactive),-5% (inactive),-2.7% (inactive),26.9% (inactive),13.2% (inactive)
CC(=O)OC(C)OC(=O)C(C)c1ccc(-c2ccccc2)c(F)c1 (stereo not given),3.1% (inactive),0.3,0.5% (inactive),-2.95% (inactive),-36.8% (inactive),-1.1% (inactive),8.9% (inactive),4.6% (inactive),-3.05% (inactive)
N#CSCC(=O)O,0.3% (inactive),1,0.5% (inactive),-47.6% (inactive),2.4% (inactive),-0.1% (inactive),-4.8% (inactive),-6.2% (inactive),-5.4% (inactive)
CCc1ccc(C(=O)C(C)CN2CCCCC2)cc1 (stereo not given),-0.3% (inactive),-0.1,14.3% (inactive),-4.9% (inactive),-30.1% (inactive),-1.5% (inactive),19.2% (inactive),7.4% (inactive),-0.2% (inactive)
CC(C)(C)c1ccc2c(S(=O)(=O)O)c(C(C)(C)C)ccc2c1,-2.9% (inactive),-1.4,0.3% (inactive),-22% (inactive),-2.7% (inactive),1% (inactive),-18.9% (inactive),9% (inactive),-14.4% (inactive)
O=C(O)CCC(=O)C(=O)O,-1.7% (inactive),-0.1,-2.2% (inactive),0.1% (inactive),-17.8% (inactive),-1.6% (inactive),-1.4% (inactive),2.9% (inactive),-7.5% (inactive)
CO[C@@]1(NC(=O)CSC[C@@H](N)C(=O)O)C(=O)N2C(C(=O)O)=C(CSc3nnnn3C)CS[C@@H]21,0.6% (inactive),-1.7,2.6% (inactive),4.5% (inactive),-11.8% (inactive),-0.5% (inactive),-0.6% (inactive),-15.3% (inactive),3.1% (inactive)
COc1ccc2nc(SCc3ncc(C)c(OC)c3C)[nH]c2c1,1.9% (inactive),0.8,3.1% (inactive),1% (inactive),24.8% (inactive),1.6% (inactive),26.8% (inactive),-12.2% (inactive),-6.1% (inactive)
Cc1oc(=O)oc1COC(=O)[C@@H]1N2C(=O)[C@@H](NC(=O)[C@H](N)c3ccccc3)[C@H]2SC1(C)C,0.5% (inactive),1.3,-1% (inactive),-11.1% (inactive),-10.3% (inactive),-1.9% (inactive),-15.2% (inactive),25.1% (inactive),-14.8% (inactive)
O=C(O)c1cc(=O)c2c3nc4ccccc4oc-3cc(=O)c2[nH]1,-0.4% (inactive),-0.7,-0.1% (inactive),10.4% (inactive),16.6% (inactive),-7.4% (inactive),-31.1% (inactive),17.8% (inactive),-15.6% (inactive)
COC(=O)[C@H]1[C@H]2C[C@@H]3c4[nH]c5cc(OC)ccc5c4CCN3C[C@H]2C[C@@H](OC(=O)/C=C/c2ccc(O)c(OC)c2)[C@@H]1OC,74.6% (active),3.6,0.4% (inactive),91.8% (active),21% (inactive),0.1% (inactive),85% (active),142% (active),102% (active)
